Screening data (PubChem BioAssay)
Rows were chosen to be rich in hits. Some 6.7% of all compounds tested hit in one or more screens of this group.
Mtb FBA inh – Mtb FBA enzyme inhibitors, primary screen, biochemical, fluorescence, strain H37Rv. inhibition, % at 1 µM. AID 588726, 2011. 2.3% of 360,000 active. purified M. tuberculosis FBA, fluorescence read-out; in the data active = inhibition above about 27%;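 also: 0% = vehicle and 100% = reference inhibitor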
Target sequence (P9WQA3 whole entry, looked up): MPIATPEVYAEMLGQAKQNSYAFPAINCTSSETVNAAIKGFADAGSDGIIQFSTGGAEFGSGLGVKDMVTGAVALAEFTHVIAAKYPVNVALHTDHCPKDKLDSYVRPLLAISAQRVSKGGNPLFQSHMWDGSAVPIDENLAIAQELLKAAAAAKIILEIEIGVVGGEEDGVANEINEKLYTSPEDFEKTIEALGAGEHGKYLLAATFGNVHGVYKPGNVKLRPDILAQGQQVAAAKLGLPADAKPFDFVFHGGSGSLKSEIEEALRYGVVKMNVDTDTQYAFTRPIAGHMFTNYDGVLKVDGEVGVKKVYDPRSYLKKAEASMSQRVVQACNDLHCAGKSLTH
Bead autofluor – compound fluorescence in toxin protease inhibitor counterscreen. compound autofluorescence counterscreen, microsphere flow cytometry; stronger effect = higher value. fluorescence intensity (no concentration beside the values). 3.1% of 360,000 active; in the data active = fluorescence intensity above about 16000; inconclusive = no clear call, values can overlap the other calls
Anthrax LF inh2 – Bacillus anthracis LF protease inhibitors, primary screen, biochemical, multiplex microsphere, MLPCN library; 0.12% of 360,000 active; multiplex microsphere protease cleavage assay; inhibition, % at 10 µM; Lethal factor (Bacillus anthracis), P15917; in the data active = inhibition above about 30%; inconclusive = no clear call, values can overlap the other calls; also: plate controls were buffer without enzyme for full effect and enzyme alone for no effect
GDH-TPI counter-1 – GDH-TPI coupling enzyme inhibitors, primary screen, artefact control for M. tuberculosis FBA inhibitor project, biochemical, absorbance, full deck | GDH-TPI coupled enzyme counterscreen, NADH absorbance | inhibition, % at 4.8 µM | 1.2% of 360,000 active; in the data active = inhibition above about 30%;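 also: 0% = DMSO wells and 100% = wells lacking the enzyme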
BoNT F protease – BoNT/F light chain protease inhibitors, primary screen, biochemical, flow cytometry, MLPCN library; Botulinum neurotoxin type F light chain protease (Clostridium botulinum); Multiplex microsphere protease cleavage assay; inhibition, % at 10 µM; 0.22% of 360,000 active; AID 588497, 2011; in the data active = inhibition above about 35%, passing the limit was not always enough; inconclusive = no clear call, values can overlap the other calls; also: plate controls were buffer without enzyme for full effect and enzyme alone for no effect
BoNT A protease – BoNT/A light chain protease inhibitors, primary screen, biochemical, flow cytometry, MLPCN library. inhibition, % at 10 µM. 0.17% of 360,000 active. multiplex microsphere protease substrate cleavage. AID 588499, 2011; in the data active = inhibition above about 30%; inconclusive = no clear call, values can overlap the other calls; also: plate controls were buffer without enzyme for full effect and enzyme alone for no effect
BoNTA LC inh 1 – BoNT/A light chain protease inhibitors, confirmation, biochemical, flow cytometry, cherry pick 1. shares compounds with BoNT F protease. multiplex microsphere protease assay. inhibition, % at 10 µM. 3% of 720 active; in the data active = inhibition above about 32%
BoNTF LC inh 1 – BoNT/F light chain protease inhibitors, confirmation, biochemical, flow cytometry, cherry pick 1. 720 tested, under 10 active. shares compounds with BoNT F protease. inhibition, % at 10 µM. multiplex microsphere protease cleavage assay
Anthrax LF CP1 – Bacillus anthracis LF protease inhibitors, confirmation, biochemical, multiplex microsphere, cherry pick 1; inhibition, % at 10 µM; shares compounds with BoNT F protease; 720 tested, under 10 active; multiplex microsphere protease cleavage assay
BoNT-A LC CP2 – BoNT/A light chain protease inhibitors, confirmation, biochemical, flow cytometry, cherry pick 2; multiplex microsphere protease cleavage assay; 10% of 150 active; inhibition, % at 10 µM; shares compounds with BoNT A protease; in the data active = inhibition above about 24%
LF protease CP2 – Bacillus anthracis LF protease inhibitors, confirmation, biochemical, multiplex microsphere; inhibition, % at 10 µM; shares compounds with BoNT A protease; AID 602327, 2012; multiplex microsphere protease cleavage assay; 7% of 150 active; in the data active = inhibition above about 25%
BoNTF LC inh 2 – BoNT/F light chain protease inhibitors, confirmation, biochemical, flow cytometry, cherry pick 2. shares compounds with BoNT A protease. multiplex microsphere protease cleavage assay. inhibition, % at 10 µM. 7% of 150 active. AID 602336, 2012; in the data active = inhibition above about 25%
Mtb FBA confirm – M. tuberculosis aldolase blockers, biochemical, fluorescence, strain H37Rv, confirmation. shares compounds with Mtb FBA inh. purified M. tuberculosis FBA, fluorescence read-out. inhibition, % at 1 µM. 78% of 5,600 active. AID 651616, 2012; in the data active = inhibition above about 27%;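 also: 0% = vehicle wells and 100% = reference inhibitor wells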
GDH-TPI counter-2 – GDH-TPI coupling enzyme inhibitors, artefact control for M. tuberculosis FBA inhibitor project, biochemical, fluorescence, high throughput | shares compounds with Mtb FBA inh | 81% of 5,600 active | GDH-TPI coupled enzyme counterscreen | inhibition, % at 1 µM; in the data active = inhibition above about 10%
* marks the source's active call; other numbers are inactive results. Unless noted, no rule for the calls is given here.

For COc1cc(CC(=O)OCC(=O)c2c[nH]c3ccccc23)cc(OC)c1OC the results were Mtb FBA inh -0.2, Bead autofluor 10228, Anthrax LF inh2 24.6, GDH-TPI counter-1 3.5, BoNT F protease -13.1, BoNT A protease 50.2*, BoNT-A LC CP2 14.8, LF protease CP2 15.9 and BoNTF LC inh 2 -1.2.
Screening Oc1ccc(Br)cc1C=Nc1ccc2c3c(cccc13)CC2 returned Mtb FBA inh 38.4*, Bead autofluor 3654, Anthrax LF inh2 13.3, GDH-TPI counter-1 5.9, BoNT F protease -4.6, BoNT A protease 33.3*, BoNTA LC inh 1 8.3, BoNTF LC inh 1 -1.5, Anthrax LF CP1 4.2, Mtb FBA confirm active and GDH-TPI counter-2 active.
Screening CCC(C)(C)n1nnnc1C(C(C)C)N(Cc1ccco1)Cc1cc2cc3c(cc2[nH]c1=O)OCO3 (stereo unspecified) returned Mtb FBA inh 29.3*, Bead autofluor 10857, Anthrax LF inh2 -17.1, GDH-TPI counter-1 8.7, BoNT F protease 37.9*, BoNT A protease 32.8*, BoNTA LC inh 1 -0.1, BoNTF LC inh 1 0.6, Anthrax LF CP1 -6.7, Mtb FBA confirm 51.9* and GDH-TPI counter-2 44.0*.
`O=C(CSc1nc2ccccc2c(=O)n1-c1ccccc1)NC(=O)CN1CCCC1=O` gave Mtb FBA inh -2.2, Bead autofluor 4025, Anthrax LF inh2 1.0, GDH-TPI counter-1 3.7, BoNT F protease 3.0 and BoNT A protease -0.3.
`CC(C)N(C(=O)Cn1cc(SCC(N)=O)c2ccccc21)C(C)C` gave Mtb FBA inh 0.2, Bead autofluor 4191, Anthrax LF inh2 -4.6, GDH-TPI counter-1 -3.4, BoNT F protease 0.1 and BoNT A protease -0.4.
`COc1ccc(NC2c3ncccc3C(=O)N2Cc2ccccc2)c(OC)c1` (stereo unspecified) gave Mtb FBA inh 1.8, Bead autofluor 8556, Anthrax LF inh2 -7.5, GDH-TPI counter-1 4.7, BoNT F protease -48.6 and BoNT A protease -2.4.
Screening COc1ccc(S(=O)(=O)N2CCN(Cc3ccc(OC)c(OC)c3)CC2)cc1 returned Mtb FBA inh 29.0*, Bead autofluor 3690, Anthrax LF inh2 42.5*, GDH-TPI counter-1 6.9, BoNT F protease inconclusive, BoNT A protease -6.3, BoNTA LC inh 1 -1.7, BoNTF LC inh 1 -1.8, Anthrax LF CP1 -1.6, Mtb FBA confirm 39.6* and GDH-TPI counter-2 42.3*.
Screening O=C(NC1CCN(c2ncccn2)CC1)c1ccccc1F returned Mtb FBA inh 3.6, Bead autofluor 3083, Anthrax LF inh2 -2.1, GDH-TPI counter-1 8.6, BoNT F protease -13.1 and BoNT A protease -1.3.
`O=C(N/N=C/c1ccc(O)c(Br)c1)c1cc2c(ccc3ccccc32)o1` gave Mtb FBA inh -0.3, Bead autofluor 4629, Anthrax LF inh2 -1.0, GDH-TPI counter-1 26.8, BoNT F protease -7.4 and BoNT A protease 1.2.
For C=CCn1cc(C(=O)NCCOC)c(=O)c2cc(S(=O)(=O)N3CCCCCC3)ccc21 the results were Mtb FBA inh -4.2, Bead autofluor 5205, Anthrax LF inh2 0.0, GDH-TPI counter-1 15.3, BoNT F protease -1.5 and BoNT A protease 1.0.
For N#Cc1cccc(C(c2nnnn2C2CCCC2)N2CCCCCC2)c1 (stereo unspecified) the results were Mtb FBA inh 2.8, Bead autofluor 3317, Anthrax LF inh2 -3.4, GDH-TPI counter-1 6.6, BoNT F protease 32.2, BoNT A protease 0.4, BoNTA LC inh 1 1.9, BoNTF LC inh 1 2.0 and Anthrax LF CP1 3.1.
COc1ccc(CC(=O)OCC(=O)c2c[nH]c3ccccc23)cc1 was read as Mtb FBA inh -1.8, Bead autofluor 9727, Anthrax LF inh2 24.3, GDH-TPI counter-1 -2.1, BoNT F protease -8.4, BoNT A protease 52.7*, BoNT-A LC CP2 14.5, LF protease CP2 11.6 and BoNTF LC inh 2 -4.0.
Nc1c(C(=O)Nc2nccs2)sc2nc(-c3cccs3)cc(C(F)(F)F)c12 was read as Mtb FBA inh 41.9*, Bead autofluor 5256, Anthrax LF inh2 5.7, GDH-TPI counter-1 10.5, BoNT F protease 82.0*, BoNT A protease 9.0, BoNTA LC inh 1 9.6, BoNTF LC inh 1 10.0, Anthrax LF CP1 3.5, Mtb FBA confirm 38.7* and GDH-TPI counter-2 28.1*.
`CC(C)(C)C(=O)c1sc2nc(-c3cccs3)cc(C(F)(F)F)c2c1N` gave Mtb FBA inh 30.3*, Bead autofluor 7776, Anthrax LF inh2 34.0*, GDH-TPI counter-1 -0.6, BoNT F protease 21.8, BoNT A protease 33.9*, BoNTA LC inh 1 24.2, BoNTF LC inh 1 11.5, Anthrax LF CP1 9.4, Mtb FBA confirm 48.9* and GDH-TPI counter-2 46.7*.
Screening Cc1ccccc1OCC(=O)OCC(=O)c1c[nH]c2ccccc12 returned Mtb FBA inh -3.2, Bead autofluor 8924, Anthrax LF inh2 -4.5, GDH-TPI counter-1 7.6, BoNT F protease -0.1, BoNT A protease 1.0, BoNT-A LC CP2 3.1, LF protease CP2 1.3 and BoNTF LC inh 2 9.9.
